Giardia kill: kills Giardia lamblia. Giardia lamblia trophozoite viability. activity change, % at 7.66 µM, hits read low. actives 0.15% (n = 340,000); in the data active means activity change below about -80%; inconclusive means between about -30% and that limit;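 further: parasites exposed to compound for two days anaerobically before the ATP read; on the % scale 0 is the no-effect control and ±100 the full control effect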
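Each well holds 100 Giardia trophozoites and compound. After two days (48 hrs) at 37 deg C in anaerobic conditions, ATP is quantified by luminescence.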
uPA generation: blocks generation of uPA at the cell surface; cell surface uPA generation assay, qHTS; actives 0.31% (n = 330,000); Potency, µM (series often up to 38.3 µM), for the others: at the top dose activity change, negative = inhibition, hits mostly inhibitors; active means well fitted inhibition curve with a large enough effect; inconclusive means small, poorly fitted or top-dose-only effect; inactive means no such curve, though single readings can be large or run the other way; tested in mouse RAW 264.7 cells; further: potency means the concentration at half of the fitted maximal effect; on the % scale 0 is the no-effect control and ±100 the full control effect; nearly all actives have a fitted effect of over 55% in size
MCF10A rerep: induces DNA re-replication in MCF 10a normal breast cells. MCF 10A DNA re-replication, Hoechst nuclear intensity, 48 h. Potency, µM (top dose mostly 46.1 µM), inactives show at the top dose activity, positive = re-replication, usual class: activators. actives 2.9% (n = 350,000). AID 624296; further: potency means the concentration at half of the fitted maximal effect; % of control where 0% means no effect; nearly all actives have a fitted effect of over 50% in size
SW480 rereplic: DNA re-replication induction in SW480 cells | SW480 DNA re-replication, Hoechst DNA content imaging, 48 h | Potency, µM (titrated, usually from 46.1 µM), without a hit: at the highest dose re-replication activation, hits mostly activators | actives 1.8% (n = 340,000); further: potency means the concentration at half of the fitted maximal effect; % of control where 0% means no effect; nearly all actives have a fitted effect of over 55% in size
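Quantitative HTS format with DMSO vehicle controls; 48 hr drug incubation at 37 C, then 40 min Hoechst staining and scanning imager measurement at 405 nm excitation.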
Active calls of the source: *; ? = inconclusive; · = no result shown. In the library only some 4.3% were active in any assay of this set; here they are far more common. Unless noted, the call rests on the fitted dose curve; in most records, active means well fitted activation curve with a large enough effect; inconclusive means small, poorly fitted or top-dose-only effect; inactive means no such curve, though single readings can be large or run the other way.

SMILES	Giardia kill	uPA generation	MCF10A rerep	SW480 rereplic
N#C/C(=C/c1ccc(O)c([N+](=O)[O-])c1)C(=O)Nc1ccccc1	?	-18%	4.6µM*	6.5µM*
Cc1nn(Cc2ccc(F)cc2)c(C)c1NC(=O)C1c2ccccc2Oc2ccccc21	-3	-4%	18µM*	1%
COc1ccc(/C=C/c2ccc3cccc(O)c3n2)cc1Br	-1	-17%	6%	10%
N#C/C(=C/c1ccc([N+](=O)[O-])cc1)C(=O)Nc1ccccc1O	-8	-1%	16%	18%
COc1ccc(C(=O)Nc2cccc(NC(=O)c3cccs3)c2)cc1	1	-14%	2%	-6%
CC(C)C(NS(=O)(=O)c1ccccc1)C(=O)N1CCCC1 (centres undefined)	2	-2%	5%	?
CCc1nc(N2CCC(C)CC2)c2oc3ccccc3c2n1	0	·	18µM*	?
CCOc1ccc(-c2cc(C(=O)NN=C3CCN(C)CC3)[nH]n2)cc1	-4	-3%	-2%	4%
Cc1ccc(NC(=O)c2ncn(CCCNCc3ccccn3)n2)cc1C	5	-13%	?	10%
CCCC(O)(CCC)C(=O)NN(C(=O)CCl)c1ccccc1	-20	?	15µM*	?
Cc1ccc2sc(N(CCCN(C)C)C(=O)c3ccc(S(=O)(=O)N4CCc5ccccc5C4)cc3)nc2c1C	-8	-6%	?	3.7µM*
CC(=O)OCC(NC(=O)C(C)NC(=O)OC(C)(C)C)C1OC(n2cc(C)c(=O)[nH]c2=O)C(OC(C)=O)C1OC(C)=O (centres undefined)	1	·	·	·
CC(C)Cc1ccc(C(=O)Nc2ccc(Cc3ccncc3)cc2)o1	-12	1%	9%	1%
Cc1cccc(OCC(=O)Nc2ccc3oc(=O)ccc3c2)c1	-8	-2%	-2%	-2%
COc1cc(/C=C(\C#N)c2nc3ccccc3[nH]2)cc(Br)c1OCc1ccc(F)cc1	2	1%	8.2µM*	?
CC(=O)Nc1ccc(NC(=O)N(c2ccccc2)c2ccccc2)cc1	2	-14%	-5%	-1%
CC1=NN(c2cccc(C(=O)O)c2)C(=O)/C1=C\C=C\c1ccco1	11	-4%	?	?
Cc1ccc(C(=O)NC(=O)OCCn2c(C)cnc2[N+](=O)[O-])cc1	-88*	1%	26%	-6%
CCN1C(=O)c2cccc3c(S(=O)(=O)Nc4nc(C)cs4)ccc1c23	2	-9%	15µM*	-1%
COCCn1c(-c2ccc(SC)cc2)nc2c1c(=O)[nH]c(=O)n2CC(C)C	6	-7%	13%	-6%
COc1cccc(C2=CC(=O)C(C(C)(C)C)N2C(C)(C)C)c1 (centres undefined)	-15	12%	18%	4%
N#C/C(=C/c1ccc(-c2ccc([N+](=O)[O-])cc2)o1)c1nnc(N2CCOCC2)n1-c1ccccc1	-22	7%	-18%	1%
Cc1nnc(N/N=C/c2cccc(C(F)(F)F)c2)n1N	-4	-14%	?	22%
C=C1C(=O)O[C@H]2[C@H]1[C@@H](O)CC(=C)[C@@H]1CC(=O)[C@@H](C)[C@H]21	-8	-15%	12µM*	4.6µM*
Cc1cc(S(=O)(=O)N2CCCCC2)ccc1OCC(=O)N1CCOCC1	1	3%	1%	-5%
SMILES	Giardia kill	uPA generation	MCF10A rerep	SW480 rereplic
O=S(=O)(NCC(c1ccco1)N1CCc2ccccc2C1)c1ccc(Br)cc1 (centres undefined)	-17	-3%	4.1µM*	-461%
COc1cc(NC(=O)c2ccc([N+](=O)[O-])o2)ccc1NC(=O)c1ccco1	-96*	?	16%	?
CCc1ccc2nc(N3C(=O)C(O)=C(C(=O)c4ccco4)C3c3cccs3)sc2c1 (centres undefined)	10	-3%	15µM*	-108%
Cc1ccc(CC(=O)Nc2ccccc2-c2ccccc2)cc1C	-8	4%	9.2µM*	3%
C=CCn1c(CNc2ccccc2)nnc1SCC(=O)N/N=C/c1ccc(O)cc1O	-10	0%	16µM*	5%
CCOC(=O)c1ccc(S(=O)(=O)N2CCN(c3nc(-c4cccs4)nc4ccccc34)CC2)cc1	17	·	·	·
Cc1ccc(C(=O)c2oc3ccccc3c2N)cc1	5	6%	10µM*	?
CCOC(=O)C1=C(COC(=O)/C=C/c2cccc(F)c2)NC(=O)NC1C (centres undefined)	7	-2%	-2%	-4%
CCCCCn1c(NC(=O)c2ccco2)c(S(=O)(=O)c2ccc(C)cc2)c2nc3ccccc3nc21	4	-18%	2%	1%
CC1C2(C)OC(=N)C(C#N)(C(C)O2)C1(C#N)C#N (centres undefined)	1	2%	?	1.3µM*
CC(CCc1ccc(O)cc1)NC(c1ccccc1)c1ccc(Cl)cc1 (centres undefined)	20	-9%	16µM*	?
Cc1cnc(NC(=O)Nc2ccc(OCc3ccccc3)cc2)c(Br)c1	3	-5%	?	-7%
CC(=O)Nc1ccc2c3c(cccc13)C(=O)N(c1ccccc1)C2=O	-22	0%	16%	7%
CC(NC(=O)c1cc2c(=O)n3ccccc3nc2n(CC2CCCO2)c1=N)c1ccccc1 (centres undefined)	4	-16%	5.8µM*	6.5µM*
Cc1ccc(S(=O)(=O)c2c(C)nn(C(C)(C)C)c2OC(=O)c2ccco2)cc1	-8	-3%	13µM*	-1%
O=C(Nc1ccccc1)Nc1ccc(Cl)c([N+](=O)[O-])c1	-9	-5%	15µM*	?
CCOC(=O)c1sc(NC(=O)c2cccc(S(=O)(=O)N3c4ccccc4CC3C)c2)cc1C (centres undefined)	2	-9%	8.2µM*	?
O=C(Nc1cccc(C(F)(F)F)c1)Nc1ccc(N2CCCC2)c(S(=O)(=O)Nc2ccccc2Cl)c1	-6	-10%	4.6µM*	?
Cc1nn(-c2ccc(F)cc2)c(Cl)c1/C=C(\CCC(=O)O)c1nc2ccccc2s1	0	·	18µM*	-2%
CCOC(=O)c1sc(NC(=O)c2ccc(S(=O)(=O)N3CCOCC3)cc2)nc1-c1ccccc1	28	21%	6%	18µM*
Cc1ccc(CC(=O)NCc2ccc(F)cc2)cc1	-7	-8%	?	18µM*
CN(C)CCCn1c2c3ccccc3ccc2c2oc(=O)c3ccccc3c21	-3	-6%	3.7µM*	18µM*
COc1ccc(-c2nc3c(=O)n(C)c(=O)nc-3n(C)n2)cc1	-99*	·	·	·
O=C(COc1c(Br)cc(Br)c2cccnc12)N1CCCCC1	28	-6%	3%	-9%
Cc1cc(C)nc(NS(=O)(=O)c2ccc(NC(=O)c3cc4c(=O)n5cccc(C)c5nc4n3C)cc2)n1	-12	-6%	10µM*	2.1µM*
CCc1cc2c(=O)n(Cc3ccco3)c(SCc3c(C)noc3C)nc2s1	-1	-10%	3.3µM*	2.6µM*
COc1ccc2[nH]c(C(=O)N/N=C/c3ccc(OC)c(O)c3)cc2c1	-15	-4%	2.1µM*	12µM*

Bioassay records: PubChem, National Center for Advancing Translational Sciences (NCATS)
